Experimental data as given in PubChem BioAssay AID1159580 (chemical genetic matrix, 2015).
Among all 5,500 compounds or so, about 2,000 (36%) were called active. About 18% were inconclusive and are not listed. Cut-off read from the data, not from the text of the source: active = normalized growth mostly below about 0.91 (no sharp cut-off); inconclusive = no clear call, values can overlap the other calls; inactive = mostly above about 0.92. Some of the results follow.

Assay: chemical genetic growth profiling, strain panel (AID 1159580);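 note: tested at 20 µM; growth read once vehicle control cultures reached saturation at 30 °C; 1 = growth at the plate median or of vehicle wells; lower values mean less growth of the strain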
Conditions: growth OD

Measured: normalized growth

CCCCOC(=O)c1ccccc1C(=O)OCc1ccccc1
inactive: S. cerevisiae deletion strains, locus YAL013W, strain DEP1, stronger effect = lower value 0.988 | S. cerevisiae deletion strains, locus YBR021W, strain FUR4, stronger effect = lower value 0.965 | S. cerevisiae deletion strains, locus YBR229C, strain ROT2, stronger effect = lower value 0.987 | S. cerevisiae deletion strains, locus YCL029C, strain bik1, stronger effect = lower value 0.957 | S. cerevisiae deletion strains, locus YDL035C, strain GPR1, stronger effect = lower value 0.956 | S. cerevisiae deletion strains, locus YDL074C, strain BRE1, stronger effect = lower value 0.971 | S. cerevisiae deletion strains, locus YDL101C, strain DUN1, stronger effect = lower value 0.99 | S. cerevisiae deletion strains, locus YDL134C, strain PPH21, stronger effect = lower value 0.986 | S. cerevisiae deletion strains, locus YDL185W, strain tfp1, stronger effect = lower value 0.961 | S. cerevisiae deletion strains, locus YDL192W, strain arf1, stronger effect = lower value 0.972 | S. cerevisiae deletion strains, locus YDR101C, strain arx1, stronger effect = lower value 0.971 | S. cerevisiae deletion strains, locus YDR150W, strain NUM1, stronger effect = lower value 0.947 | S. cerevisiae deletion strains, locus YDR162C, strain NBP2, stronger effect = lower value 0.975 | S. cerevisiae deletion strains, locus YDR318W, strain mcm21, stronger effect = lower value 0.967 | S. cerevisiae deletion strains, locus YDR388W, stronger effect = lower value 0.95 | S. cerevisiae deletion strains, locus YDR502C, strain sam2, stronger effect = lower value 0.966 | S. cerevisiae deletion strains, locus YEL061C, strain CIN8, stronger effect = lower value 0.989 | S. cerevisiae deletion strains, locus YER110C, stronger effect = lower value 0.968 | S. cerevisiae deletion strains, locus YER155C, strain BEM2, stronger effect = lower value 0.968 | S. cerevisiae deletion strains, locus YER167W, strain BCK2, stronger effect = lower value 0.983 | S. cerevisiae deletion strains, locus YGL078C, strain dbp3, stronger effect = lower value 0.968 | S. cerevisiae deletion strains, locus YGL086W, strain mad1, stronger effect = lower value 0.975 | S. cerevisiae deletion strains, locus YGL248W, strain PDE1, stronger effect = lower value 0.993 | S. cerevisiae deletion strains, locus YGR078C, strain PAC10, stronger effect = lower value 0.97 | S. cerevisiae deletion strains, locus YGR135W, strain pre9, stronger effect = lower value 0.972 | S. cerevisiae deletion strains, locus YGR229C, strain SMI1, stronger effect = lower value 0.895 | S. cerevisiae deletion strains, locus YGR252W, strain gcn5, stronger effect = lower value 0.994 | S. cerevisiae deletion strains, locus YHR030C, strain SLT2, stronger effect = lower value 0.981 | S. cerevisiae deletion strains, locus YHR079C, strain IRE1 (second series), stronger effect = lower value 0.966 | S. cerevisiae deletion strains, locus YHR094C, strain hxt1, stronger effect = lower value 0.965 | S. cerevisiae deletion strains, locus YHR129C, strain ARP1, stronger effect = lower value 0.983 | S. cerevisiae deletion strains, locus YHR200W, strain rpn10, stronger effect = lower value 0.978 | S. cerevisiae deletion strains, locus YIL066C, strain RNR3, stronger effect = lower value 0.929 | S. cerevisiae deletion strains, locus YIL073C, strain SPO22, stronger effect = lower value 0.821 | S. cerevisiae deletion strains, locus YIL125W, strain kgd1, stronger effect = lower value 0.978 | S. cerevisiae deletion strains, locus YIR030C, strain dcg1, stronger effect = lower value 0.965 | S. cerevisiae deletion strains, locus YJL095W, strain BCK1, stronger effect = lower value 0.994 | S. cerevisiae deletion strains, locus YJL134W, strain LCB3, stronger effect = lower value 0.968 | S. cerevisiae deletion strains, locus YJL168C, strain set2, stronger effect = lower value 0.974 | S. cerevisiae deletion strains, locus YJL187C, strain SWE1 (second series), stronger effect = lower value 0.971 | S. cerevisiae deletion strains, locus YJR043C, strain POL32, stronger effect = lower value 0.989 | S. cerevisiae deletion strains, locus YJR075W, strain HOC1, stronger effect = lower value 0.98 | S. cerevisiae deletion strains, locus YKL009W, strain mrt4, stronger effect = lower value 0.94 | S. cerevisiae deletion strains, locus YKL068W, stronger effect = lower value 0.964 | S. cerevisiae deletion strains, locus YKL085W, strain MDH1 (second series), stronger effect = lower value 0.973 | S. cerevisiae deletion strains, locus YKL085W, strain MDH1, stronger effect = lower value 0.973 | S. cerevisiae deletion strains, locus YKL190W, strain CNB1, stronger effect = lower value 0.979 | S. cerevisiae deletion strains, locus YKR001C, strain vps1, stronger effect = lower value 0.959 | S. cerevisiae deletion strains, locus YLR039C, strain RIC1, stronger effect = lower value 0.934 | S. cerevisiae deletion strains, locus YLR058C, strain SHM2, stronger effect = lower value 0.974 | S. cerevisiae deletion strains, locus YLR102C, strain apc9, stronger effect = lower value 0.971 | S. cerevisiae deletion strains, locus YLR262C, strain YPT6, stronger effect = lower value 0.858 | S. cerevisiae deletion strains, locus YLR268W, strain sec22, stronger effect = lower value 0.968 | S. cerevisiae deletion strains, locus YLR330W, strain CHS5, stronger effect = lower value 0.987 | S. cerevisiae deletion strains, locus YLR342W, strain FKS1 (second series), stronger effect = lower value 0.952 | S. cerevisiae deletion strains, locus YLR371W, strain rom2, stronger effect = lower value 0.97 | S. cerevisiae deletion strains, locus YLR418C, strain cdc73, stronger effect = lower value 0.976 | S. cerevisiae deletion strains, locus YML016C, strain PPZ1, stronger effect = lower value 0.996 | S. cerevisiae deletion strains, locus YML032C, strain rad52, stronger effect = lower value 0.964 | S. cerevisiae deletion strains, locus YML124C, strain tub3, stronger effect = lower value 0.956 | S. cerevisiae deletion strains, locus YMR078C, strain ctf18, stronger effect = lower value 0.957 | S. cerevisiae deletion strains, locus YMR223W, strain ubp8, stronger effect = lower value 0.957 | S. cerevisiae deletion strains, locus YMR263W, strain SAP30, stronger effect = lower value 0.973 | S. cerevisiae deletion strains, locus YMR307W, strain GAS1, stronger effect = lower value 0.718 | S. cerevisiae deletion strains, locus YNL067W, strain RPL9B, stronger effect = lower value 0.979 | S. cerevisiae deletion strains, locus YNL128W, strain TEP1, stronger effect = lower value 0.985 | S. cerevisiae deletion strains, locus YNL153C, strain GIM3, stronger effect = lower value 0.981 | S. cerevisiae deletion strains, locus YNL233W, strain BNI4, stronger effect = lower value 0.998 | S. cerevisiae deletion strains, locus YNL250W, strain rad50, stronger effect = lower value 0.968 | S. cerevisiae deletion strains, locus YNL271C, strain bni1, stronger effect = lower value 0.973 | S. cerevisiae deletion strains, locus YNL298W, strain CLA4, stronger effect = lower value 0.949 | S. cerevisiae deletion strains, locus YNL307C, strain MCK1, stronger effect = lower value 0.915 | S. cerevisiae deletion strains, locus YNL322C, strain KRE1, stronger effect = lower value 0.981 | S. cerevisiae deletion strains, locus YNR052C, strain pop2, stronger effect = lower value 0.964 | S. cerevisiae deletion strains, locus YOL006C, strain TOP1, stronger effect = lower value 0.838 | S. cerevisiae deletion strains, locus YOL012C, strain htz1 0.742 | S. cerevisiae deletion strains, locus YOL147C, strain pex11, stronger effect = lower value 0.964 | S. cerevisiae deletion strains, locus YOR061W, strain CKA2, stronger effect = lower value 0.984 | S. cerevisiae deletion strains, locus YOR069W, strain VPS5, stronger effect = lower value 0.982 | S. cerevisiae deletion strains, locus YOR136W, strain idh2, stronger effect = lower value 0.972 | S. cerevisiae deletion strains, locus YOR144C, strain elg1, stronger effect = lower value 0.962 | S. cerevisiae deletion strains, locus YOR184W, strain ser1, stronger effect = lower value 0.931 | S. cerevisiae deletion strains, locus YOR316C, strain cot1, stronger effect = lower value 0.972 | S. cerevisiae deletion strains, locus YPL055C, strain LGE1, stronger effect = lower value 0.957 | S. cerevisiae deletion strains, locus YPL241C, strain CIN2, stronger effect = lower value 0.979 | S. cerevisiae deletion strains, locus YPR119W, strain clb2, stronger effect = lower value 0.955 | S. cerevisiae deletion strains, locus YPR141C, strain kar3, stronger effect = lower value 0.959 | S. cerevisiae deletion strains, locus YPR163C, strain tif3, stronger effect = lower value 0.963 | S. cerevisiae deletion strains, locus YPR167C, strain met16, stronger effect = lower value 0.98 | S. cerevisiae deletion strains, strain wtn01, stronger effect = lower value 0.96 | S. cerevisiae strains, strain wild type, stronger effect = lower value 0.981
